Several values for one entry are separate records, joined by “and”; a condition that tells them apart may be missing. Equal values may be shown once. Out of some 310,000 compounds screened, about 17,000 (5.5%) were called active. Where a call stands in place of a potency, no number is given. Inconclusive results (about 11%) are left out. The sample holds actives, similar compounds and a random draw of the others, so the mix is not that of the screen. Calls follow the shape of the dose curve; as a rule, active = well fitted inhibition curve with a large enough effect; inconclusive = small, poorly fitted or top-dose-only effect, or effect the other way; inactive = no such curve, though single readings can be large or run the other way.
Potency is read from the fitted curve at half-maximal effect.

Chain of Nuclear receptor ROR-gamma (Mus musculus) (P51450 whole entry, looked up, the tested form may be a part): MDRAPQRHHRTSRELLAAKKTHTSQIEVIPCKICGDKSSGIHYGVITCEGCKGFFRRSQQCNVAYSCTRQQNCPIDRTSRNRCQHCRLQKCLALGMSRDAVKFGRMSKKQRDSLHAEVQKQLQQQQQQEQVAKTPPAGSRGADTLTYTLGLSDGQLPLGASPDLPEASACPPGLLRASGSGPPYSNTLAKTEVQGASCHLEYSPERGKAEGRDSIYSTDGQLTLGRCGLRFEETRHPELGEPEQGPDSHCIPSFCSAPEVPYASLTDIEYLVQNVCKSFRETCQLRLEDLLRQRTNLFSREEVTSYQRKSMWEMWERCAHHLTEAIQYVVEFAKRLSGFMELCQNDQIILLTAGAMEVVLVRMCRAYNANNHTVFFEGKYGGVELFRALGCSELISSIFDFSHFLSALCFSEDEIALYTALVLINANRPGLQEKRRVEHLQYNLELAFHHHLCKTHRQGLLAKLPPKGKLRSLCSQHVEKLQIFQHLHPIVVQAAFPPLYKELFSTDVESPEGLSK

The experiment concerns the target Nuclear receptor ROR-gamma (Mus musculus) (UniProt P51450). Briefly: qHTS for inhibitors of ROR gamma transcriptional activity. Also: nearly all actives have a fitted effect of over 60% in size. The following applies: Drosophila S2 Gal4-RORgamma UAS-luciferase reporter, 20 h; series mostly up to 53.6 µM. The gist of the method:
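A Gal4/UAS one-hybrid system in insect cells: metallothionein-promoter Gal4–ROR gamma fusion plus Photinus luciferase reporter. Copper sulfate 700 uM final, 20 hr ambient incubation, luminescent detection after 10 min with reagent.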
On the technique in general: In qHTS, concentration-response curves come from the screen itself.
As for `O=C(NC1CCN(Cc2ccccc2)CC1)c1cc(Br)c(Br)[nH]1`, the Potency result is “inactive”.
Turning to `CCC(C)NC(=O)CCCc1ccccc1` (centres undefined), the Potency entry was “inactive”.
As for `O=C(c1ccc[nH]c1=S)N1CCN(S(=O)(=O)c2ccc(Br)cc2Cl)CC1`, the Potency was 22.4 µM (active).
Still for that read-out and setting: with `CCCNC(=S)N1CCC(NC(=O)c2ccc(OC)cc2)CC1` the entry was “inactive”.
Consider `CCn1c(SCC(=O)Nc2ccc(Br)cc2)nc2sc3c(c2c1=O)CCN(C)C3`, for which the Potency result was “inactive”.
The same measure, in the same setting: with `Cc1ccc(C(=O)CNc2ccc(F)cc2)cc1` the entry was “inactive”.
As to `CCOc1ccc2c(c1)c(=O)c(S(=O)(=O)c1ccc(C)cc1)cn2CC`, the Potency entry was “inactive”.
Same read-out and setting: with `CCn1c(Cc2ccccc2)nnc1SCc1nc2ccccc2c(=O)[nH]1` the entry was “inactive”; with `COc1cccc(NC(=O)C(C)Oc2ccccc2)c1` (centres undefined), “inactive”; with `COc1cc(NS(=O)(=O)c2ccc3ccccc3c2)c2ncccc2c1`, 1.12 µM (active) and 178 nM (active).
Turning to `O=C(CCc1nc2ccccc2c(=O)[nH]1)OCC(=O)c1cccc(Cl)c1`, the Potency entry was “inactive”.
In the case of `CC1(C)Cc2nc3sc4c(SCC(=O)NC(c5ccccc5)c5ccccc5)ncnc4c3cc2CO1`, the Potency entry was “inactive”.
Same read-out and setting: with `CCN1CCCC1CNC(=O)c1cc2c(=O)n(C)c3ccccc3c2n1C` (centres undefined) the figure was 3.98 µM (active); with `COc1ccc(-c2noc(CNC(=O)C(C)Oc3ccccc3)n2)cc1` (centres undefined), “inactive”.
Take `CCNCc1cc2cc(C)ccc2[nH]c1=O`: the Potency entry is “inactive”.
Same read-out and setting: with `CC(C)[C@H](NC(=O)N1CCn2c1nc1ccccc12)C(=O)NCCc1ccccc1` the entry was “inactive”.
For `CC1(C)Cc2c(cnn2-c2cccc(F)c2)C(NC(=O)c2cc[n+]([O-])cc2)C1` (centres undefined), the Potency entry was “inactive”.
Take `CCOc1ccc(/C=N/Nc2nncc(-c3ccccc3)n2)cc1OC`: the Potency entry is “inactive”.
On the same count and under the same terms, with `CCOCCOC(=O)C1=C(C)NC(=O)NC1c1ccc2c(c1)OCO2` (centres undefined) the entry was “inactive”; with `O=C(NC(=O)c1ccccc1)Nc1ccccc1O`, 7.08 µM (active); with `Cc1ccc2nc3c(cc(C(=O)NCCc4ccccc4)c(=N)n3CC3CCCO3)c(=O)n2c1` (centres undefined), “inactive”.
Same read-out and setting: with `COc1cc(C2/C(=C(\O)c3ccc4c(c3)CC(C)O4)C(=O)C(=O)N2c2nnc(C)s2)cc(OC)c1OC` (centres undefined) the entry was “inactive”.
The same measure, in the same setting: with `CCc1cccc(C)c1NS(=O)(=O)c1cc(Br)cnc1N` the entry was “inactive”.
Regarding `COc1ccc(-c2nc3ccccc3n2CCC(C)C)cc1OC`, the Potency was 11.2 µM (active).
As for `COc1ccc(C2/C(=C(/O)c3ccccc3)C(=O)C(=O)N2C)c(OC)c1` (centres undefined), the Potency result is “inactive”.
Still for that read-out and setting: with `CCOC(=O)N1CCN(C(=O)C(=O)Nc2sc3c(c2C#N)CC(C)(C)OC3)CC1` the entry was “inactive”; with `Cc1cccc(N2CCN(C(=O)/C=C/c3ccco3)CC2)c1C`, “inactive”.
On the same count and under the same terms, with `Cc1c(NC(=O)c2cccnc2)c(=O)n(-c2ccccc2)n1C` the entry was “inactive”.
On the same count and under the same terms, with `COCCn1c(=S)[nH]c2cc(C(=O)NCCc3ccc(OC)c(OC)c3)ccc2c1=O` the entry was “inactive”; with `O=C(NCCCn1ccnc1)C1CCCN(S(=O)(=O)c2cc(Cl)ccc2Cl)C1` (centres undefined), “inactive”.
As for `COCCNC(=S)N(Cc1cccnc1)Cc1ccc(OC)c(OC)c1`, the Potency result is “inactive”.
As to `Cc1ccc(-c2cc(C(F)(F)F)n3ncc(C(=O)N4CCCCC4c4cccnc4)c3n2)cc1` (centres undefined), the Potency result is “inactive”.
With `C=CCNC(=O)c1csc(-c2ccccc2)n1`, the Potency entry is “inactive”.
On the same count and under the same terms, with `COC(=O)c1c(NC(=O)C2CC(C)=C(C)CC2C(=O)O)sc2c1CCCCC2` (centres undefined) the entry was “inactive”.
Still for that read-out and setting: with `COC(=O)C1=CN(c2ccc(F)c(F)c2)C=C(C(=O)OC)C1c1ccc([N+](=O)[O-])cc1` the entry was “inactive”; with `O=C(COc1ccc(Cl)cc1Cl)N/N=C/c1ccccn1`, 12.6 µM (active).
Take `Cc1ccc(-c2cnc(NC(=O)CCC(=O)N(C)Cc3ccccc3)n2C)cc1`: the Potency was 2.24 µM (active).
Turning to `O=C(Nc1ccc(NC(=O)c2ccccc2F)cc1)c1ccccc1F`, the Potency entry was “inactive”.
Turning to `CCC1=C/C(=C\c2ccc3c(c2)OCO3)C(=O)S1`, the Potency result is “inactive”.
`O=C(COc1ccc2ccc(=O)oc2c1)NCC(O)c1ccccc1` (centres undefined): the Potency result is “inactive”.
As for `Cc1csc(-c2coc3cc(O[C@@H]4O[C@H](CO)[C@@H](O)[C@@H](O)[C@H]4O)ccc3c2=O)n1`, the Potency is 3.16 µM (active).
Still for that read-out and setting: with `Cc1[nH]c2ccccc2c1C(=O)CN1CC(C)CC(C)C1` (centres undefined) the entry was “inactive”.
Same read-out and setting: with `Cc1csc(=Nc2ccccc2)n1CCO` the entry was “inactive”.
Take `Cc1ccccc1NC(=O)c1ccccc1NS(=O)(=O)c1cccc2cccnc12`: the Potency entry is “inactive”.
On the same count and under the same terms, with `Cc1ccc(OCc2n[nH]c(=S)n2-c2ccccc2)cc1` the figure was 0.708 µM (active); with `CC(=O)N1c2ccc(S(=O)(=O)N3CCC(C(=O)N4CCN(c5ccccc5)CC4)CC3)cc2CC1C` (centres undefined), “inactive”; with `CCOC(=O)CN/C=C(\C#N)c1ccc(F)cc1`, “inactive”.
In the case of `O=C(O)c1cc([N+](=O)[O-])c(Nc2cccc3ccccc23)c([N+](=O)[O-])c1`, the Potency result was “inactive”.
Consider `CC1=C(C(=O)OCC2CCCCC2)C(c2ccc(F)cc2)NC(=O)N1` (centres undefined), for which the Potency result is “inactive”.
Regarding `CC(C)c1ccc(S(=O)(=O)N2CCN(C(=O)c3ccc(N4CCCC4)c([N+](=O)[O-])c3)CC2)cc1`, the Potency entry was “inactive”.
The same measure, in the same setting: with `CC(C)c1ccc(NC(=O)[C@@H](NC(=O)N2CC(=O)Nc3ccccc32)C(C)C)cc1` the entry was “inactive”.
In the case of `O=C(Nc1ccc(Br)cc1)c1cc(S(=O)(=O)Nc2ccccn2)ccc1Cl`, the Potency entry was “inactive”.
Still for that read-out and setting: with `O=C(/C=C/c1cn(-c2ccccc2)nc1-c1ccc2c(c1)OCCO2)NCCCN1CCOCC1` the figure was 17.8 µM (active); with `Cc1cccc(-c2nnc(SCC(=O)O)n2Cc2ccccc2)c1`, “inactive”.
The same measure, in the same setting: with `O=[N+]([O-])c1ccc(N/N=C/c2ccccc2)cc1` the entry was “inactive”; with `O=C(NCCCn1ccnc1)c1ccccc1F`, “inactive”; with `Cc1ccc(N2C(=O)S/C(=C/c3cn(C)c4ccccc34)C2=O)cc1`, “inactive”.
Same read-out and setting: with `Cc1cc(Cl)ccc1C(=O)C1CCCN(C(=O)c2nonc2C)C1` (centres undefined) the entry was “inactive”; with `CS(=O)(=O)c1ccc2nc(NC(=O)c3ccc(N4CCCC4=O)cc3)sc2c1`, “inactive”; with `COc1ccc(Cl)cc1CSc1ncn[nH]1`, “inactive”.
Consider `Cc1cc(C)cc(NC(=S)NCc2ccc(F)cc2)c1`, for which the Potency is 2.51 µM (active).
In the case of `CCCN1CCN(C(=O)CCCNC(=O)c2ccc(Cl)cc2)CC1`, the Potency result is “inactive”.
The same measure, in the same setting: with `COc1ccc(NC(=O)C/C(C)=N/NC(=O)c2cnccn2)cc1Cl` the entry was “inactive”; with `COCCn1c(C)cc(C(=O)CSc2ncnc3sc4c(c23)CCC4)c1C`, “inactive”.
Same read-out and setting: with `CC(C)[C@H](NC(=O)N1c2ccccc2NC(=O)[C@@H]1C(C)C)C(=O)N[C@H](C(=O)O)c1ccccc1` the entry was “inactive”; with `Cc1ccc(NC(=S)N(CCN2CCCCC2)Cc2ccco2)cc1C`, 10 µM (active); with `Cc1c2cnn(CC(=O)NCCCN3CC(C)CC(C)C3)c(=O)c2c(C)n1Cc1ccc(Cl)cc1` (centres undefined), “inactive”.
For the compound `CCc1ccc(NC(=O)CS(=O)CC(=O)NCCCc2ccccc2)cc1` (centres undefined), the Potency result was “inactive”.
Take `COc1cccc(OC)c1C(=O)NC(=S)NCc1ccco1`: the Potency was 3.55 µM (active).
Same read-out and setting: with `COc1cccc(/C=N/NC(=O)c2cccc([N+](=O)[O-])c2)c1OS(=O)(=O)c1ccc(C)cc1` the entry was “inactive”; with `O=C(CN1C(=O)c2ccccc2C1=O)NCc1ccc(C(=O)O)cc1`, “inactive”; with `CC(=O)c1ccc(N2CCN(CC(=O)Nc3ccccc3N3CCOCC3)CC2)cc1`, “inactive”.
For `COc1cccc2cc(C(N)=O)/c(=N\NC(=O)c3ccccc3)oc12`, the Potency is 7.08 µM (active).
Same read-out and setting: with `O=C(NCCCN1CCOCC1)c1cc(-c2ccccc2F)no1` the entry was “inactive”; with `Cc1ccc(Cn2c(NC(=O)c3ccco3)nc3ccccc32)cc1`, 0.282 µM (active).
As for `O=C(CCc1nnc2ccc(NCCCN3CCCC3=O)nn12)NCc1ccccc1Cl`, the Potency result is “inactive”.
On the same count and under the same terms, with `CCOC(=O)c1c(NC(=O)c2ccc(Br)o2)sc2c1CCCC2` the entry was “inactive”.
`O=C1C(=O)N(CCCN2CCOCC2)C(c2ccc([N+](=O)[O-])cc2)/C1=C(\O)c1ccc2c(c1)OCCO2` (centres undefined): the Potency entry is “inactive”.
For the compound `CCCc1cc(=O)oc2cc(OCC(=O)Nc3ccc(CN4CCOCC4)cc3)c(Cl)cc12`, the Potency result was “inactive”.
Still for that read-out and setting: with `CC(=O)Nc1c2c(nn1-c1ccc(C)cc1C)CS(=O)C2` (centres undefined) the entry was “inactive”; with `Cc1cccc(OCC(O)Cn2c(N3CCCCC3)nc3c2c(=O)[nH]c(=O)n3C)c1` (centres undefined), “inactive”.
Still for that read-out and setting: with `CCC(C)c1ccccc1NC(=O)CN(C)CC(=O)Nc1ccccc1SC` (centres undefined) the figure was 15.8 µM (active).
On the same count and under the same terms, with `Cc1cc(-c2ccc(/C=N/n3cnnc3)o2)c([N+](=O)[O-])cc1C` the entry was “inactive”; with `COc1ccc2[nH]c(=S)cc(C)c2c1`, 7.08 µM (active); with `Cc1ccc(CN(CC(=O)NCC2CCCO2)S(=O)(=O)c2ccc(C)cc2)cc1` (centres undefined), “inactive”.
Consider `CCOC(=O)c1c(NC(=O)C(C)Sc2c[nH]c3ccccc23)sc2c1CCC2` (centres undefined), for which the Potency entry is “inactive”.
For the compound `CC1C(=O)Nc2ccc(S(=O)(=O)N3CCN(c4ccccc4F)CC3)cc2NC1=O` (centres undefined), the Potency entry is “inactive”.
As to `O=C(NNS(=O)(=O)Cc1ccccc1)c1ccc([N+](=O)[O-])cc1`, the Potency entry was “inactive”.
As for `CN(C)c1ccc(/C=C/C(=O)c2ccc(C(C)(C)C)cc2)cc1[N+](=O)[O-]`, the Potency entry was “inactive”.
Turning to `CCOc1ccc(C(=O)Nc2ccc(CN3CCOCC3)cc2)cc1Cl`, the Potency result is “inactive”.
Take `O=C(NCc1cccc(CNC(=O)Nc2cccc(O)c2)c1)Nc1cccc(O)c1`: the Potency entry was “inactive”.
On to `COc1ccc(/C=C2\NC(=O)[C@@H]3Cc4ccccc4CN3C2=O)cc1`, for which the Potency result is “inactive”.
Turning to `COCC(=O)N1CCc2ccc(NC(=O)c3ccccc3Cl)cc2C1`, the activity change, negative = inhibition is 8.09% [at 1.91 µM] (inactive).
Turning to `Fc1ccc(COc2ccc(-c3nnco3)cc2)cc1`, the Potency entry was “inactive”.
Same read-out and setting: with `Cc1ccc(C)c(NC(=S)NCC(c2cccnc2)N2CCOCC2)c1` (centres undefined) the entry was “inactive”.
`CCCCCN(C(=O)CCC(=O)OCC(=O)NCc1ccc(OC)cc1)c1c(N)n(CCCC)c(=O)[nH]c1=O`: the Potency entry was “inactive”.
Still for that read-out and setting: with `C/C(Cc1ccccc1)=N\NC(=O)CNC(=O)c1ccc2c(c1)OCCO2` the entry was “inactive”; with `COc1ccccc1NC(=O)c1cc(N2C(=O)C3C4CCC(C4)C3C2=O)ccc1Cl` (centres undefined), “inactive”.
The same measure, in the same setting: with `C=CCn1c(CCc2ccc(OC(C)C)cc2)n[nH]c1=S` the entry was “inactive”.
For `Brc1ccc(Nc2c3c(nc4ncnn24)CCC3)cc1`, the Potency was 12.6 µM (active).
As to `CCc1cccc(C)c1NC(=S)N(CCCN1CCN(C)CC1)Cc1cccs1`, the Potency entry is “inactive”.
Turning to `Cc1ccc(OCC(=O)Nc2ccccc2C(=O)NC2CC2)cc1C`, the Potency result is “inactive”.
For the compound `COc1cc(Br)c(-c2sc(Nc3ccccc3)n[n+]2-c2ccccc2)cc1OC`, the Potency is 11.2 µM (active).
For `COc1cccc(N(CC(=O)NC2CCCC2)C(=O)Cn2nnc(-c3ccc(C)o3)n2)c1`, the Potency result is “inactive”.
The same measure, in the same setting: with `COc1ccc(OCc2cc(C(=O)NCC3(C)COC3)no2)c(Cl)c1` the entry was “inactive”.
The same measure, in the same setting: with `COc1ccc(NC(=O)CC2C(=O)NC3CCCCC3N2C(=O)c2ccc(F)cc2)cc1` (centres undefined) the entry was “inactive”; with `Cc1cccc(C)c1N1C(=O)CN(Cc2ccccc2)C1=S`, “inactive”; with `Cn1c(=O)c2c(nc(NCCc3ccccc3)n2Cc2ccccc2)n(C)c1=O`, 11.2 µM (active).
On the same count and under the same terms, with `O=c1[nH]c(CCl)nc2cc(-c3ccc(Cl)cc3)sc12` the figure was 7.08 µM (active).

Source of the values: PubChem BioAssay AID2551 (National Center for Advancing Translational Sciences (NCATS), 2010).
